Out of some 1,100 compounds screened, about 760 (69%) were called active. No rule for the calls is given here. So high a share suggests a set chosen from earlier hits. The list shows a part of the results.
Assay: M. tuberculosis growth inhibition, HTS (AID 1259417);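 also: bacteria grown with compound for 5 days at 37 °C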
Settings: stronger effect = higher value, concentration not given here
[1] = M. tuberculosis DsRed fluorescence growth inhibition
[2] = M. tuberculosis growth inhibition

Row | Structure (SMILES) | inhibition [1] | inhibition [2]
1 | COC(=O)c1c(NC(=O)c2cc(OC)cc(OC)c2)sc2c1C(C(=O)OC)CC2 (stereo not given) | -0.558% (inactive) | -13.8%
2 | COc1cc(NC(=O)C(Cl)Cl)c(OC)cc1Cl | 7.63% (inactive) | 4.68%
3 | O=S(=O)(Nc1cc(Sc2cccc3cccnc23)c(O)c2ccccc12)c1ccccc1 | 3.26% (active) | 44.3%
4 | O=S(=O)(Nc1cccc2cccnc12)c1ccc(Br)cc1 | 73.1% (active) | 91.6%
5 | Cc1ccc(NC(=S)c2ccccn2)cc1 | 101% (active) | 101%
6 | Cc1cc(C(=O)Oc2ccc(Cc3ccccc3)cc2)ccc1[N+](=O)[O-] | 41.1% (active) | 39.3%
7 | Cc1ccc(NC(=O)CSc2ccc(-c3ccccn3)nn2)cc1 | 89% (active) | 97.4%
8 | Cc1cc(Nc2ccc(C)c(Cl)c2)n2ncc(-c3ccccc3)c2n1 | -7.72% (inactive) | 1.18%
9 | CCOC(=O)c1ccc(NC(=O)c2ccc(C)s2)cc1 | 91.5% (active) | 65.1%
10 | CS(=O)(=O)Nc1cccc(C2=NN(c3nc(-c4ccccc4)c4cc(Cl)ccc4n3)C(c3ccco3)C2)c1 (stereo not given) | 7.39% (inactive) | -23.7%
11 | COc1cccc(OCCNC(=O)c2cc([N+](=O)[O-])cc([N+](=O)[O-])c2)c1 | 98.1% (active) | 95.3%
12 | CCOC(=O)COc1ccc(-c2ccc(C)cc2)cc1 | 24.3% (active) | 81.2%
13 | O=C(NCc1cccs1)c1cc2n(n1)C(C(F)(F)F)CC(c1ccc3c(c1)OCO3)N2 (stereo not given) | 2.08% (inactive) | -5.24%
14 | c1c2c(cc3sc(N4CCCC4)nc13)OCO2 | 100% (active) | 99.8%
15 | O=C(Nc1ncc(Cc2cccc(C(F)(F)F)c2)s1)c1cccs1 | 24.1% (inactive) | 23.5%
16 | Cc1ccc(C)c(OCC(=O)Nc2ccc(C(=O)OC(C)C)cc2)c1C | 8.22% (inactive) | -22.5%
17 | COC(=O)c1c(NC(=O)c2c(F)c(F)c(F)c(F)c2F)sc2c1CCCCC2 | 97.4% (active) | 93%
18 | CC(Oc1ccc(C(=O)NCCc2ccccc2)cc1)C(=O)OCc1ccccc1 (stereo not given) | 36.1% (active) | 55.5%
19 | Oc1ccc(CNc2ccccc2O)cc1 | 98.3% (active) | 97.3%
20 | NC(=O)c1c(NC(=O)c2c(F)c(F)c(F)c(F)c2F)sc2c1CCCCCC2 | 43.3% (active) | 78.9%
21 | COC(=O)COc1cccc(NC(=O)COc2ccccc2)c1 | 50% (active) | 64.5%
22 | CSc1nc2ccc(NC(=O)C3CC(=O)N(Cc4ccccc4)C3)cc2s1 (stereo not given) | 10.7% (inactive) | 22.1%

Row | Structure (SMILES) | inhibition [1] | inhibition [2]
23 | Cc1ccc(-c2csc3ncn(C(C)C(=O)OC4CCCCC4)c(=O)c23)cc1C (stereo not given) | -0.545% (inactive) | -11%
24 | O=C(NCCSc1c[nH]c2ccccc12)c1cc2ccccc2oc1=O | 20.8% (active) | 42.8%
25 | CSc1ncnc2c1ncn2CC(=O)Nc1ccc(C)c(C)c1 | 32.5% (active) | 19.8%
26 | CC(C)CC(=O)NC(c1ccc(Cl)cc1Cl)c1c(O)ccc2ccccc12 (stereo not given) | 5.28% (inactive) | 21%
27 | CC(=O)Oc1cccc2ccc(C=Cc3ccc(F)cc3)nc12 | 86.6% (active) | 89.9%
28 | CCc1nc2ccccc2n1CC(O)COc1ccc(I)cc1 (stereo not given) | 99.5% (active) | 100%
29 | COc1ccccc1-c1nnc(NC(=O)c2sc3ccccc3c2Cl)o1 | -1.61% (inactive) | -16%
30 | COc1ccc2c(c1)CCC1Sc3ccccc3N=C21 (stereo not given) | 1.21% (inactive) | 17%
31 | Cc1ccc(-c2csc(-c3ccncc3)n2)cc1C | 86.8% (active) | 97.1%
32 | Cc1c(Cc2ccc(Cl)cc2)c(NCCCN(C)C)n2c(nc3ccccc32)c1C#N | 14.4% (inactive) | -9.38%
33 | CN(C)C(=S)Nc1nc2ccccc2s1 | 99.7% (active) | 99.8%
34 | Cc1ccc(NC(=O)C23CC4CCC(CC(C4)C2)C3)cc1 | 99.7% (active) | 96.9%
35 | CCOC(=O)C1CCN(C2=NC(=O)C(=Cc3ccc(Cl)cc3Cl)S2)CC1 | 51.5% (active) | 55.8%
36 | CCOC(=O)COc1ccc2cc(-c3nc4ccccc4s3)c(=O)oc2c1 | 88.6% (active) | 86.2%
37 | CCOc1ccc(C(=O)Nc2ccc(N3CCN(C(=O)c4cccs4)CC3)c(Cl)c2)cc1Br | 14.9% (inactive) | -6.08%
38 | Cc1nc2ccc(C(=O)OCc3nnc(-c4ccccc4)o3)cc2nc1C | -4.41% (inactive) | 0.442%
39 | COCCn1nnnc1C(c1cc2cc(OC)ccc2[nH]c1=O)N1CCC(Cc2ccccc2)CC1 (stereo not given) | 6.25% (inactive) | -12.1%
40 | Cc1c(Cl)ccc(OCCCN2CCCC(C)C2)c1C (stereo not given) | 99.2% (active) | 92.6%
41 | CCCCn1c(O)c(/C=C2\C=CC=N2)c(=O)[nH]c1=O | 58.2% (active) | 89.6%
42 | CC(C)(C)c1ccc(C(=O)Nc2nnc(-c3ccco3)o2)cc1 | 88.2% (active) | 89.7%
43 | COC(=O)CSc1nc2ccccc2nc1SCC(=O)OC | 11.6% (active) | 37.2%
44 | CCOC(=O)CSc1ncc(-c2cccc(Cl)c2)cn1 | 15% (active) | 70.5%

Row | Structure (SMILES) | inhibition [1] | inhibition [2]
45 | Cc1cccc(NC(=O)c2cc(-c3cccs3)nc3ccccc23)n1 | 8.52% (inactive) | 22.7%
46 | Cc1cc(C)c2nc(NNC(=O)c3cc4ccccc4oc3=O)sc2c1 | 46.2% (active) | 86.5%
47 | O=C(CC12CC3CC(CC(C3)C1)C2)Nc1ccc(I)cc1F | 57.6% (active) | 24.5%
48 | COc1ccccc1NC(=O)CSc1nc(-c2ccccc2)cc(C(F)(F)F)c1C#N | 0.888% (inactive) | 24.8%
49 | CCOc1cccc(N2C(=O)CC(SC(N)=NN=C(C)c3ccc(Cl)s3)C2=O)c1 (stereo not given) | 6.46% (inactive) | -10.4%
50 | C=CCOC(=O)COc1ccc2c(-c3cc4ccccc4oc3=O)cc(=O)oc2c1 | 37.7% (active) | 60.7%
51 | CSc1ncc(C(=O)Nc2cccc(C(F)(F)F)c2)cn1 | 12.9% (inactive) | 15.6%
52 | CSc1nsc(SCC(=O)N2CCN(c3ccccc3)CC2)n1 | 98.3% (active) | 98.7%
53 | Cc1cccc(C(=O)Nc2sc3c(c2C(=O)N2CCCC2)CCC3)c1 | -0.854% (inactive) | -7.24%
54 | CCCc1cc2c(=O)c(-c3ccc4c(c3)OCCCO4)coc2cc1OCC(=O)OCC | 62.8% (active) | 59.1%
55 | CCc1ccc(-c2ccc(SCC(N)=O)nn2)cc1 | 20% (active) | 41%
56 | CC(C)Cc1cc(C(=O)Nc2c(F)cc(F)cc2Br)no1 | 22.3% (active) | 57.6%
57 | CC(C)c1ccc(Nc2nnc(SCC(=O)Nc3ncc(S(=O)(=O)c4ccc([N+](=O)[O-])cc4)s3)s2)cc1 | -1.44% (inactive) | -2.42%
58 | CCCOc1ccc(Nc2cc(C)nc3ccc(Cl)cc23)cc1 | 101% (active) | 101%
59 | CCc1c(C)sc(NC(=O)c2c(F)c(F)c(F)c(F)c2F)c1C(=O)OC(C)C | 98.2% (active) | 95.8%
60 | O=C(Nc1nc2c(Cl)cccc2s1)c1ccc([N+](=O)[O-])o1 | -3.76% (inactive) | 28.2%
61 | COC(=O)COc1ccc(C=C(C#N)c2nc3ccccc3[nH]2)cc1 | 59.4% (active) | 79.9%
62 | CCOC(=O)COc1ccc2c(=O)c(-c3ccc(OC)c(OC)c3)c(C(=O)OCC)oc2c1 | 34.4% (active) | 64.4%
63 | CCOC(=O)c1ccc2nc(C)cc(Nc3ccc(N4CCCCC4)cc3)c2c1 | 100% (active) | 100%
64 | COC(=O)c1c2c(n3ccc(C)cc13)C(=O)c1ccccc1C2=O | 99.2% (active) | 98.8%
65 | O=C(Nc1nnc(-c2ccc3c(c2)CCCC3)o1)c1ccc([N+](=O)[O-])s1 | 79% (active) | 93.9%
66 | CCCCc1cc(=O)oc2cc(OCC(=O)OCc3ccccc3)c(Cl)cc12 | 33.1% (active) | 73.7%

Row | Structure (SMILES) | inhibition [1] | inhibition [2]
67 | NC1CCN(c2nc3c(cc2F)c(=O)c(C(=O)O)cn3-c2ccc(F)cc2F)C1 (stereo not given) | 98.3% (active) | 98.4%
68 | CCOC(=O)c1c(-c2ccccc2)csc1NC(=O)c1cc2ccccc2oc1=O | 7.43% (active) | 32.3%
69 | Cc1ccc(-c2nnc(NC(=O)c3ccc(Cl)s3)o2)c(C)c1 | 86.1% (active) | 75.4%
70 | C#CCOCCOCCOCCNc1nc(N2CCN(C(=O)[C@H](Cc3cc4ccccc4[nH]3)n3cc([C@@H](N)CC(C)C)nn3)CC2)nc(N2CCN(C(=O)[C@H](Cc3cc4ccccc4[nH]3)n3cc([C@@H](N)CC(C)C)nn3)CC2)n1 | 68% (active) | 50.3%
71 | COc1cccc(N2CCN(Cc3nc(N)nc(Nc4ccc(C)c(Cl)c4)n3)CC2)c1 | 9.68% (inactive) | 23.6%
72 | CCOc1cc2c3c(c1)C1(C(=O)N3C(C)(C)C=C2C)C(C#N)=C(N)Oc2cc(O)ccc21 (stereo not given) | 10.6% (inactive) | -4.41%
73 | CCOC(=O)COc1ccc(S(=O)(=O)Nc2ccc(C)c(C)c2)cc1 | -1.13% (inactive) | 22%
74 | COc1ccc(N2CCN(Cc3nc(N)nc(Nc4ccc(C)c(Cl)c4)n3)CC2)cc1 | 27.3% (active) | 55.4%
75 | CCOc1ccc(OCC(=O)Nc2cc(C)cc(C)c2)cc1 | 2.08% (active) | 38.4%
76 | OC(COc1ccccc1Cl)CN1CCN(C(c2ccccc2)c2ccccc2)CC1 (stereo not given) | -4.97% (inactive) | -9.36%
77 | O=C(c1ccc(Cl)cc1)c1ccc(CSc2nnc(-c3ccccc3)o2)o1 | 97.4% (active) | 96.9%
78 | C/C=C/c1ccc(OCC(=O)OCc2csc(Nc3ccc(C)cc3)n2)c(OC)c1 | 0.924% (active) | 37.2%
79 | CCCC(=O)Nc1cccc(-c2nc3ccccc3c(=O)o2)c1 | 29.1% (active) | 52%
80 | O=C(Nc1nnc(-c2ccc(F)cc2)o1)c1ccco1 | 26% (inactive) | 16.6%
81 | O=S1(=O)C=C(Sc2nnc(-c3ccncc3)o2)c2ccccc21 | 100% (active) | 101%
82 | CCn1cc(C(=O)O)c(=O)c2cc(F)c(N3CCNCC3)cc21 | 96.6% (active) | 97%
83 | C[n+]1c2n(c3ccccc31)N=C(c1cc(C(C)(C)C)c(O)c(C(C)(C)C)c1)CS2 | -2.19% (inactive) | 3.98%
84 | CCN(CC)c1ccc(NC(=S)NCc2ccc(Cl)cc2)cc1 | 72.5% (active) | 88.7%
85 | CN1CCN(C(=S)NC(=O)c2ccc(-c3ccccc3)cc2)CC1 | 0.913% (inactive) | -8%

From PubChem BioAssay AID1259417 (TB Discovery Research, Infectious Disease Research Institute, 2018)
